In the test the target is Scavenger receptor class B member 1 (Mus musculus) (UniProt Q61009). Put plainly: inhibitors of SR-BI mediated HDL lipid uptake, dose response, ldlA[mSR-BI] cells, fluorescence, cherry pick (AID 493194).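 Note: CHO cells lacking LDL receptor and overexpressing mouse SR-BI; cellular uptake of fluorescently labeled HDL measured as cell fluorescence.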 Conditions: CHO ldlA[mSR-BI] DiI-HDL uptake fluorescence, 3 h; series mostly up to 35 µM.

Results with a measured potency or affinity are listed apart. Results filed as inconclusive are left out. Calls of active or inactive are those of the source.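 Rule for the calls: active = a valid curve of falling signal whose half-effect concentration is at most ten times the top tested dose; inconclusive = flat curve at 30 to 70% inhibition, or poor fit; inactive = signal rise, flat within 30%, or potency beyond limit.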

Chain of Scavenger receptor class B member 1 (Mus musculus) (Q61009 whole entry, looked up): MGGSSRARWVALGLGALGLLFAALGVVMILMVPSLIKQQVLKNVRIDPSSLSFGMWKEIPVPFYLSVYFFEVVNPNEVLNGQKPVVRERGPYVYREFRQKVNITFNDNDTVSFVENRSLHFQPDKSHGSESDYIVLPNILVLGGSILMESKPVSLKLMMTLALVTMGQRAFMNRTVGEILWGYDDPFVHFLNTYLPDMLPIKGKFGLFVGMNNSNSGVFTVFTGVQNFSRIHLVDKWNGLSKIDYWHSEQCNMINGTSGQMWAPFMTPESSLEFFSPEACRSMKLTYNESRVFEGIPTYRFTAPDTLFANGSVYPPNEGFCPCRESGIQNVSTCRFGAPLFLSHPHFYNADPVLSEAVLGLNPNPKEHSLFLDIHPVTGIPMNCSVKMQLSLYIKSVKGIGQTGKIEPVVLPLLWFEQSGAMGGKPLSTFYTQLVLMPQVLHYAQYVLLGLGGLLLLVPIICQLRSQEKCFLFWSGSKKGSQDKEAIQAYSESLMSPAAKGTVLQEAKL

Regarding `CC(=O)Oc1ccc(C(=O)Cc2ccc3ccccc3n2)c(O)c1C`, the result was inactive.

Regarding `COc1ccc(N2CCN(C(=O)Cc3csc(NC(=O)Nc4ccccc4OC)n3)CC2)cc1`, the compound was classed as inactive.

With `O=C(c1cccc(Cl)c1)N1CCC2CC1c1cc(-c3ccccc3)ccc12` (stereo unspecified), the compound was classed as inactive. Regarding `O=C(Nc1ccccc1)c1ccc2c(c1)CCN2S(=O)(=O)c1ccccc1`, the outcome was inactive. As to `Cc1c(C(=O)OCC2CCCO2)[nH]c2c1C(=O)CC(c1ccco1)C2` (stereo unspecified), the call was inactive. As for `Cc1sc(NC(=O)Cc2ccc3c(c2)OCO3)nc1-c1ccc2c(c1)CCN2C(=O)c1cccc(F)c1`, the compound was classed as inactive.

Turning to `O=S(=O)(c1ccccc1)c1cnc(-c2ccccc2)nc1N1CCCCC1`, the outcome was inactive. On to `CCCCNc1c(-c2ccc(-c3ccc(C(C)=O)cc3)c(OC)c2)nc2cnccn12`, for which the outcome was inactive.

With `COC(=O)c1[nH]c2c(c1C)C(=O)CC(c1cccs1)C2` (stereo unspecified), the result was inactive. For `O=C(Nc1ncc(Cc2cccc(C(F)(F)F)c2)s1)c1ccc(-c2cccc([N+](=O)[O-])c2)o1` the value was “inactive”; for `O=C(c1ccc(-n2nc(C(F)(F)F)c3c2CCCC3)cc1)N1CCOCC1`, “inactive”. For the compound `COCCCN(C(=O)c1ccco1)c1nc(-c2ccc(OC)cc2)cs1`, the compound was classed as inactive. For `CC1CN(c2oc(COc3ccc(Cl)cc3Cl)nc2C#N)CC(C)O1` (stereo unspecified) the value was “inactive”; for `Cc1c(Nc2nc3ccccc3nc2N2CCN(c3ccccc3)CC2)c(=O)n(-c2ccccc2)n1C`, “inactive”; for `CC(C)c1ccc(NC(=O)c2sccc2-n2cccc2)cc1`, “inactive”. For the compound `Cc1cc(C)cc(NC(=O)CCc2c(C)nn(-c3ccc(N4CCCCC4)nn3)c2C)c1`, the result was inactive. For `Oc1csc(Cc2nc(-c3ccc4ccccc4c3)cs2)n1` the value was “inactive”; for `COc1cc(OC)cc(C(=O)N[C@H](C(=O)Nc2nc(-c3ccc(F)c(F)c3)cs2)C(C)C)c1`, “inactive”.

Turning to `CCOc1ccc(NC(=O)CN2CCN(CC(=O)Nc3ccc(OC)cc3)CC2)cc1`, the outcome was inactive. For `Cc1cccc(N2CCN(C(=O)CN(C)S(=O)(=O)c3ccc4c(c3)CCC(=O)N4)CC2)c1C` the value was “inactive”; for `CN(C(=O)c1cc(-n2cnnc2)ccc1Cl)c1ccccc1`, “inactive”. With `O=C(NCN1C(=O)C2C3C=CC(C3)C2C1=O)OC1CCCCC1` (stereo unspecified), the compound was called inactive.

With `COc1ccc([C@H]2/C=C\CN(S(=O)(=O)c3cccc4cccnc34)[C@@H](C)C(=O)N2Cc2ccc(F)cc2)cc1`, the result was inactive. For `COc1ccc(NC(=O)CN2CCN(CC(=O)Nc3ccc(OC)c(OC)c3)CC2)cc1` the value was “inactive”.

For the compound `CC(C)(C)C(=O)Nc1sc2c(c1-c1nc3ccccc3[nH]1)CCCC2`, the outcome was inactive.

Consider `O=C(NC1CC1)c1ccc(CN(c2ccccc2)S(=O)(=O)c2ccccc2)cc1`, for which the compound was classed as inactive. For `CCOC(=O)Nc1ccc2c(c1)N(C(=O)C(C)N1CCCC1)c1ccccc1CC2` (stereo unspecified) the value was “inactive”; for `CCCC(=O)Nc1ccc(Cl)c(NC(=O)c2ccc(Br)o2)c1`, “inactive”.

Take `CCOC(=O)C(C)(C)Sc1nc2c(cnn2-c2ccc(F)cc2)c(=O)[nH]1`: the outcome was inactive.

On to `CNc1nc(-c2ccc3c(c2)CCN3C(=O)CC(C)(C)C)c(C)s1`, for which the call was inactive. Regarding `CC(=O)Nc1c(I)c(C(=O)N[C@H]2C(O)O[C@H](CO)[C@@H](O)[C@@H]2O)c(I)c(N(C)C(C)=O)c1I` (stereo partly specified), the result was inactive. Take `Cc1c(C(=O)Nc2ccc(Cl)cc2)c2ccccn2c1CCc1ccncc1`: the outcome was inactive. As for `CC1Cc2ccccc2N1C(=O)Cn1nnc(-c2ccccc2NC(=O)C2CCC2)n1` (stereo unspecified), the compound was called inactive. Turning to `O=C(c1ccc(S(=O)(=O)NCc2ccco2)cc1)N1CCN(Cc2ccc3c(c2)OCO3)CC1`, the compound was classed as inactive. For `CC(=O)NCCC1CCN(C(=O)c2cc(COc3ccc(C)nc3)on2)CC1` the value was “inactive”; for `COC(=O)c1cnc(Oc2ccc(NC(=O)NC(=O)c3c(OC)cccc3OC)cc2)cc1C(F)(F)F`, “inactive”; for `COc1cccc(-c2csc(N3CCN(C(=S)Nc4cccc(Cl)c4)CC3)n2)c1`, “inactive”. For `Cc1cccc(NC(=O)C2(C)CC3c4ccccc4C2c2ccccc23)c1C` (stereo unspecified) the value was “inactive”; for `CC(=O)Nc1nc(-c2ccccc2)nc(-c2ccccc2OC(C)=O)n1`, “inactive”. For `CS(=O)(=O)N1CCc2cc(-c3csc(NC(=O)Cc4ccccc4)n3)ccc21` the value was “inactive”; for `CCOC(=O)Nc1nc(-c2ccccc2)c(C(=O)c2ccccc2)s1`, “inactive”; for `CCN(C(=O)COC(=O)c1c(C)c(-c2ccccc2)nc2ccccc12)C1CCS(=O)(=O)C1` (stereo unspecified), “inactive”. For `COc1ccc([C@H]2/C=C\CN(S(=O)(=O)c3ccc4ccccc4c3)[C@@H](C)C(=O)N2Cc2ccc(F)cc2)cc1`, the compound was called inactive. For `Oc1ccc(/C=C/c2nc(-c3ccccc3O)n(-c3ccccc3)n2)cc1` the value was “inactive”; for `Cc1ccc(-c2cc(C(F)F)n3ncc(C(=O)N4CCN(c5cccc(C)c5C)CC4)c3n2)cc1`, “inactive”; for `CCCCc1nnc(NC(=O)c2ccc(OCc3c(C)noc3C)cc2)s1`, “inactive”. For `CCC(C)n1ncn(-c2ccc(N3CCN(c4ccc(OCC5COC(Cn6cncn6)(c6ccc(Cl)cc6Cl)O5)cc4)CC3)cc2)c1=O` (stereo unspecified) the value was “inactive”; for `COc1ccc(N2C(=O)C3C(C2=O)C3(c2ccccc2)c2ccccc2)cc1` (stereo unspecified), “inactive”. `CCCCN(Cc1ccccc1)c1ncnc2nc[nH]c12`: the result was inactive. As to `COC(=O)[C@]1(CC(C)C)N[C@H](c2ccc(-c3cccc(Cl)c3)cc2)[C@@H]2C(=O)N(C)C(=O)[C@@H]21`, the compound was called inactive. For `COc1ccc(OC[C@@H](O)CNC(=O)c2cccc3c2C(=O)c2ccc(-c4ccc(F)cc4OCc4ccccc4)cc2S3(=O)=O)cc1` the value was “inactive”; for `Cn1nc(-c2ccc(Cl)cc2)c2cc(C(=O)NCCCN3CCOCC3)sc21`, “inactive”; for `CC(C)c1cc(CNC(=O)C2CCC(=O)N(CCc3ccc(Cl)cc3)C2)on1` (stereo unspecified), “inactive”.

For `Cc1cccc(N2CCN(C(=O)COc3ccc4c(C)cc(=O)oc4c3C)CC2)c1C`, the compound was called inactive. For `COc1cccc(-c2csc(N3CCN(C(=S)Nc4cccc(C)c4)CC3)n2)c1` the value was “inactive”. Consider `O=C(C[C@@H]1C/C=C\C[C@H](NC(=O)OCC2c3ccccc3-c3ccccc32)C(=O)O[C@H](c2ccccc2)CNC1=O)NCCO`, for which the call was inactive. For `Cc1cc2oc(=O)cc(CN3CCN(C/C=C/c4ccccc4)CC3)c2cc1O` the value was “inactive”. For `CC(C)C(=O)Nc1sc2c(c1-c1nc3ccccc3[nH]1)CCCC2` the value was “inactive”. For `COc1cc(/C=C\C(=O)NCc2ccc3c(c2)cc(C)n3C)cc(OC)c1OC` the value was “inactive”; for `Cc1ccc(C)c(NC(=O)c2ccc3c(c2)N(Cc2ccc(F)cc2)C(=O)CS3=O)c1` (stereo unspecified), “inactive”; for `COc1ccc(N2CC(C(=O)NCCc3ccc(Cl)cc3)CC2=O)c(OC)c1` (stereo unspecified), “inactive”. With `COc1ccccc1C(CC(=O)Nc1ccccc1C)c1ccc(OC(C)C)cc1` (stereo unspecified), the compound was called inactive. Turning to `CC(=O)c1ccc(-c2ccc(C(=O)Nc3nc(C)c(C(C)=O)s3)o2)cc1`, the compound was called inactive.

For the compound `Cc1nc(NCc2cccnc2)c2c3c(sc2n1)CC(C)CC3` (stereo unspecified), the call was inactive. With `CC(C)C(=O)Nc1nc(-c2ccc3c(c2)CCN3C(=O)C2CC2)cs1`, the compound was classed as inactive. Regarding `CC(=O)Nc1ccc(S(=O)(=O)Nc2cc(C)c(-n3nc4ccccc4n3)cc2O)cc1`, the compound was classed as inactive. In the case of `CCOc1ccc(NC(=O)CN2CCN(CC(=O)Nc3ccc(Cl)c(C(F)(F)F)c3)CC2)cc1`, the result was inactive. On to `CCNC(=O)c1c(NC(=O)c2cc(-c3cc(C)cc(C)c3O)n[nH]2)sc2c1CCCC2`, for which the compound was called inactive.

In the case of `CC(=O)c1ccc(N2CCN(C(=O)c3cc(-c4cccnc4)nc4ccc(Br)cc34)CC2)cc1`, the compound was called inactive.

Regarding `COc1cc(-c2nnn(Cc3ccccc3C)n2)cc(OC)c1OC`, the compound was called inactive. For `COc1ccc(CCNC(=O)CCC(=O)N2CC(C)Oc3ccc(Cl)cc32)cc1OC` (stereo unspecified) the value was “inactive”; for `CN(Cc1ccc(OC(F)F)cc1)C(=O)c1ccccc1Sc1ccccc1C#N`, “inactive”; for `CCC(C)NC(=O)Cn1cc(S(=O)(=O)N2CCN(c3ccccc3F)CC2)c2ccccc2c1=O` (stereo unspecified), “inactive”. On to `O=C(Nc1ccccc1F)c1ccc2c(c1)CCN2S(=O)(=O)c1ccccc1`, for which the outcome was inactive. Consider `CC(C)OC(=O)c1cccc(C(=O)Nc2cccc(NC(=O)c3cccc(C(=O)OC(C)C)n3)n2)n1`, for which the result was inactive. For the compound `COc1ccc(NC(=O)N2CCN(c3nc(-c4cccc(OC)c4)cs3)CC2)cc1`, the compound was called inactive.

Source of the values: PubChem BioAssay AID493194 (Broad Institute, 2011).
